SW480 rereplic = inducers of DNA re-replication in SW480 colon cancer cells; 340,000 compounds, 1.8% hits; AID 624297; Potency, µM (doses to about 46.1 µM), most hits filed as activators; SW480 DNA re-replication, Hoechst DNA content imaging, 48 h; note: nearly all actives have a fitted effect of over 55% in size
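Readout is total intensity of Hoechst-stained nuclei, excited at 405 nm and collected at 500-530 nm. Compound treatment lasted 48 hr at 37 C in 5% CO2 before staining.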
Giardia kill = Giardia lamblia killing; activity change, % at 7.66 µM, hits read low; 340,000 compounds, 0.15% hits; AID 540267; Giardia lamblia trophozoite viability; in the data active = activity change below about -80%; inconclusive = between about -30% and that limit;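 note: parasites exposed to compound for two days anaerobically before the ATP read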
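Giardia trophozoites, 100 cells per well, were exposed to compounds for 48 hrs at 37 deg C under anaerobic conditions; viability was then read as ATP content by bioluminescence after 15-30 min at room temperature.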
S-ASM inh = human S-ASM enzyme inhibition; 340,000 compounds, 0.006% hits; Potency, µM (series often up to 57.5 µM), usual class: inhibitors; AID 504937; placental ASM, HMU-PC fluorogenic substrate, 60 min
Target sequence (P17405 47-631 limits assumed): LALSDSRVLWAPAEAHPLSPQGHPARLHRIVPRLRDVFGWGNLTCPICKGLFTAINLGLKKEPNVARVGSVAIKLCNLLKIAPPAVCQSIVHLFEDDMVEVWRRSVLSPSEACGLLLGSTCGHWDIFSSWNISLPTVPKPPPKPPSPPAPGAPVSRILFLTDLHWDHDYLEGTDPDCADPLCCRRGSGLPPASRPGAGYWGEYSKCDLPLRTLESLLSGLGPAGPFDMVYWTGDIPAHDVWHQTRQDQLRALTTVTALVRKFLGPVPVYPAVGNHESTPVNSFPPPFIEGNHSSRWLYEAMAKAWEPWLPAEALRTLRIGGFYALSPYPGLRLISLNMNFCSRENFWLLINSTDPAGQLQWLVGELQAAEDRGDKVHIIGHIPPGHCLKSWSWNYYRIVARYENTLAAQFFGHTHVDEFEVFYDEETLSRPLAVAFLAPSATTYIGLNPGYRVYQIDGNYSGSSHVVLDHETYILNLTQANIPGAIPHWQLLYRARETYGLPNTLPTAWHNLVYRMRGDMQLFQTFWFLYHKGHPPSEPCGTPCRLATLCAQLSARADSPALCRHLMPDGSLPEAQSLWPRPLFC
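Steps: dispense placental human ASM, pin compound, wait 10 min at room temperature, add HMU-PC0 substrate at 9 uM final, incubate 60 min at 37 °C, add stop solution raising pH to 10, read fluorescence.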
KB-3-1 tox = kills parental KB-3-1 adenocarcinoma cells. KB-3-1 viability, CellTiter-Glo ATP luminescence, 72 h. Potency, µM (top dose mostly 46.1 µM), usual class: cytotoxic. 400,000 compounds, 1.4% hits. AID 1347075; note: nearly all actives have a fitted effect of over 60% in size
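Using CellTiter-Glo luminescence, growth of non-resistant KB-3-1 adenocarcinoma cells is assessed 72 h after pin-tool compound addition at 37 °C. Normalized responses across the concentration series yield fitted curves.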
MCF10A rerep = inducers of DNA re-replication in MCF 10A breast cells | MCF 10A DNA re-replication, Hoechst nuclear intensity, 48 h | Potency, µM (highest dose often 46.1 µM), most hits filed as activators | 350,000 compounds, 2.9% hits; note: nearly all actives have a fitted effect of over 50% in size
KB-V1 cytotox = KB-V1 MDR subline cytotoxicity; KB-V1 MDR cells viability, CellTiter-Glo, 72 h; Potency, µM (series often up to 46.1 µM), most hits filed as cytotoxic; 400,000 compounds, 3.4% hits; note: nearly all actives have a fitted effect of over 60% in size
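qHTS viability screen in drug-selected KB-V1 MDR cells: 72 h compound treatment at 37 degrees C, ATP luminescence end point.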
Of the large screens only hits and unclear results are named; the others gave an inactive call. An excerpt weighted towards active compounds, which were near 6.9% of everything screened. Unless noted, calls come from the whole dose curve; as a rule, active = well fitted curve in the direction sought with a large enough effect; inconclusive = small, poorly fitted or top-dose-only effect, or another doubt; inactive = no such curve, though single readings can be large; an effect the other way counts as inactive or inconclusive.

COc1ccccc1N1CCN(CCc2c[nH]c3cc4c(cc23)OCO4)CC1	KB-V1 cytotox 18µM
CC(C)Oc1cc(-n2c(=S)[nH]c3ccccc3c2=O)c(Cl)cc1Cl	KB-3-1 tox inconclusive, KB-V1 cytotox 23µM
N#CC1(N2CCCCC2)CCCCC1	none (no result: Giardia kill, S-ASM inh, KB-3-1 tox, KB-V1 cytotox)
CC(=O)O[C@H]1CC[C@@]2(C)C(=CC[C@@H]3[C@@H]2CC[C@]2(C)C(=O)CC[C@@H]32)C1	KB-V1 cytotox inconclusive
O=C(Nc1ccccc1)c1c(O)c2c(n(Cc3ccco3)c1=O)CCCC2	KB-3-1 tox inconclusive
COc1ccccc1N1CCN(Cc2ccc(F)cc2)CC1	none
CCN(CC)S(=O)(=O)c1ccc(C(=O)O)cc1	SW480 rereplic inconclusive
COc1ccc(CN2Cc3cnnn3-c3ccccc3C2C#N)cc1 (stereo not given)	SW480 rereplic inconclusive, MCF10A rerep 3.3µM, KB-V1 cytotox inconclusive
CCC(=NCC1CCCO1)c1c(O)n(Cc2ccccc2)c(=O)[nH]c1=O (stereo not given)	KB-V1 cytotox 4.1µM
C[C@]12CC[C@H]3C(=CCc4cc(O)ccc43)[C@@H]1CCC2=O	KB-3-1 tox inconclusive, MCF10A rerep inconclusive, KB-V1 cytotox 8.2µM
Cc1cc(Cl)ccc1OCCCC(=O)NCc1cccs1	SW480 rereplic inconclusive, MCF10A rerep inconclusive, KB-V1 cytotox 26µM
COc1cc2c(c(OC)c1OC)-c1ccc(O)cc1C(NC(C)=O)CC2 (stereo not given)	SW480 rereplic 0.058µM, KB-3-1 tox inconclusive, MCF10A rerep 0.058µM, KB-V1 cytotox inconclusive
CC(C)CC(NC(=O)CCCNC(=O)CCC(=O)OC1O[C@H]2OC3(C)CC[C@H]4[C@H](C)CCC(C1C)C24OO3)C(=O)O (stereo not given in full)	SW480 rereplic 8.2µM, KB-3-1 tox 7.3µM, KB-V1 cytotox inconclusive
C[C@](O)(CS(=O)(=O)c1ccc(F)cc1)C(=O)Nc1ccc(C#N)c(C(F)(F)F)c1	none (no result: Giardia kill, S-ASM inh, KB-3-1 tox, KB-V1 cytotox)
CC(CO)NC(=O)C1C=C2c3cccc4[nH]cc(c34)CC2N(C)C1 (stereo not given)	none (no result: Giardia kill, S-ASM inh, KB-3-1 tox, KB-V1 cytotox)
CCCCN=C[C@]12CCC(O)CC1(O)CCC1[C@@H]2CC[C@]2(C)[C@H](C3C=CC(=O)O3)CCC12O (stereo not given in full)	SW480 rereplic 2.3µM, KB-3-1 tox 0.23µM, MCF10A rerep inconclusive, KB-V1 cytotox 0.52µM
N#CC1c2ccccc2-n2nncc2CN1Cc1cc(Cl)cc(Cl)c1 (stereo not given)	SW480 rereplic inconclusive, KB-3-1 tox 5.8µM, MCF10A rerep 6.5µM, KB-V1 cytotox inconclusive
Cc1ccc(-n2c(/C=C/c3cc(Br)cs3)nc3ccccc3c2=O)cc1	none (no result: SW480 rereplic, Giardia kill, S-ASM inh, MCF10A rerep)
CCOC(=O)C1(c2ccccc2)CCN(CCC(=O)Nc2ccccc2OC)CC1	none
CN1CCc2c(C#N)c(Cl)nc(Cl)c2C1	SW480 rereplic 2.3µM, MCF10A rerep inconclusive, KB-V1 cytotox inconclusive
CC(=O)O/C(=C1\CC2C3CC=C4CC(OC(C)=O)CCC4(C)C3CCC2(C)C1=O)C(F)(F)F (stereo not given)	KB-3-1 tox inconclusive, MCF10A rerep inconclusive, KB-V1 cytotox 10µM
COc1cc(/C=N/NP(=S)(c2ccccc2)c2ccccc2)ccc1O	MCF10A rerep 11µM
O=C1NC(=O)C(=Cc2ccc(SC3CCCCC3)o2)C(=O)N1	SW480 rereplic inconclusive, MCF10A rerep 21µM
O=C1CC23c4ccccc4N4C(=O)CC5OCC=C6CN1C2CC6C5C43 (stereo not given)	KB-V1 cytotox 15µM
CC(C)(C)c1cc(O)ccc1O	SW480 rereplic inconclusive, MCF10A rerep 30µM (no result: Giardia kill, S-ASM inh, KB-3-1 tox, KB-V1 cytotox)
C[C@H]1CN(C2CCC(C#N)(c3ccc(F)cc3)CC2)CC[C@@]1(C(=O)O)c1ccccc1 (stereo not given in full)	none (no result: Giardia kill, S-ASM inh, KB-3-1 tox, KB-V1 cytotox)
NS(=O)(=O)c1ccc(-c2ccc(C=C3C(=O)NC(=O)NC3=O)o2)cc1	none
COC1CC(C)C(OC)c2cc(O)cc(c2O)NC(=O)C(C)=CC=CC(C)C(OC(N)=O)C(C)=CC(C)C1OC (stereo not given)	SW480 rereplic 2.6µM, MCF10A rerep 5.8µM
C[C@]12CC[C@H]3[C@@H](CC[C@]4(O)C[C@@H](O)CC[C@]34C=O)[C@@]1(O)CC[C@@H]2C1=CC(=O)OC1	SW480 rereplic 2.6µM, Giardia kill inconclusive, KB-3-1 tox 0.52µM, MCF10A rerep inconclusive, KB-V1 cytotox 0.92µM
CSc1cc(-c2ccccc2)n(Cc2c(Cl)cccc2Cl)c(=O)c1C#N	KB-3-1 tox 3.3µM, MCF10A rerep inconclusive, KB-V1 cytotox inconclusive
S=P(NCCSCc1ccccc1)(N1CC1)N1CC1	SW480 rereplic 9.2µM, MCF10A rerep 15µM
O=c1[nH]cnc2nc(-c3ccc(N(CCCl)CCCl)cc3)[nH]c12	SW480 rereplic 9.2µM, KB-3-1 tox inconclusive, MCF10A rerep 15µM, KB-V1 cytotox inconclusive
CC(=O)O[C@H]1CC[C@]2(C=O)C3CC[C@]4(C)[C@@H](C5=CC(=O)OC5)CC[C@]4(O)C3CC[C@]2(O)C1 (stereo not given in full)	none (no result: SW480 rereplic, S-ASM inh, KB-3-1 tox, MCF10A rerep, KB-V1 cytotox)
Oc1ccc(/C=N/NP(=S)(c2ccccc2)c2ccccc2)cc1	none
CC1Cc2ccccc2N1Cc1cccc(S(=O)(=O)N(C)C)c1 (stereo not given)	MCF10A rerep inconclusive
CC12CC[C@H]3[C@@H](CCC4(O)C[C@H](O)CCC34/C=N/NC(=O)c3ccccc3Cl)C1(O)CCC2C1=CC(=O)OC1 (stereo not given in full)	none
C=CC[C@@H](CC(=O)N(CCO)Cc1ccccc1)C(=O)NC[C@H](OC(=O)[C@@H](CC=C)CC(=O)OC(C)(C)C)c1ccccc1	KB-3-1 tox inconclusive
COc1ccc(C(=O)N2Cc3cnnn3-c3ccccc3C2C#N)cc1 (stereo not given)	SW480 rereplic inconclusive
Clc1ccc2c(c1)C(c1ccccc1)=NCc1nncn1-2	none (no result: Giardia kill, S-ASM inh, KB-3-1 tox, KB-V1 cytotox)
CN(C)c1ccc(N=O)cc1	KB-V1 cytotox inconclusive (no result: SW480 rereplic, Giardia kill, S-ASM inh, MCF10A rerep)
CCOc1ccc(-c2c(C)n(-c3ccc(OCC)cc3)c3[n+]2CCCCC3)cc1	SW480 rereplic inconclusive, KB-3-1 tox 1.6µM, MCF10A rerep inconclusive
OC(Cn1cncn1)(Cn1cncn1)c1ccc(F)cc1F	SW480 rereplic inconclusive
COCCCn1c(N)c(C(=O)NCc2ccco2)c2nc3ccccc3nc21	SW480 rereplic 18µM, MCF10A rerep 16µM
c1ccc(CCN2CCOCC2)cc1	none (no result: SW480 rereplic, Giardia kill, S-ASM inh, MCF10A rerep)

From PubChem BioAssay
